Screening data deposited in PubChem by Broad Institute.
Rce1 inh = inhibitors of yeast Ras-converting enzyme; calls only; Q03530; AID 2563; actives 0.27% (n = 290,000); yeast membranes, quenched prenylated peptide cleavage fluorescence;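 active means fall in fluorescence gain of 50% or more versus controls, with final raw signal at or below 3038400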;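 further: plate controls were neutral control wells for no effect and wells lacking membranes for full effect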
Target sequence (Q03530 whole entry, looked up): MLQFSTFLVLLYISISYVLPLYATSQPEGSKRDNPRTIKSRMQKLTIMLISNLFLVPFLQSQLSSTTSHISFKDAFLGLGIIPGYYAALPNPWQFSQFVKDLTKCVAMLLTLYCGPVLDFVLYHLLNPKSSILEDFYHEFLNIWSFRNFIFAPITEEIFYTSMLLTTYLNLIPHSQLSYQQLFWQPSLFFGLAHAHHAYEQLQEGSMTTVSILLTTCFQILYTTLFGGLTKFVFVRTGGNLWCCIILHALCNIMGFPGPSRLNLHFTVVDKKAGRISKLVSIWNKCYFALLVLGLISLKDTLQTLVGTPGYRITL
AI-2 QS modul = Vibrio harveyi AI-2 quorum sensing modulation | actives 0.4% (n = 300,000) | activity change, % at 7.5 µM | Vibrio harveyi JMH597 AI-2 luminescence/OD600 ratio, 9 h; stronger effect = lower value; strain lacks LuxN and CqsS sensors; 0 = neutral-control median | AID 2094; in the data active means activity change below about -75%, passing the limit was not always enough;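 further: luminescence divided by OD600 gain over 9 h not by final OD600 alone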
HIF activator = HIF pathway transcriptional activation; AID 1910; actives 0.32% (n = 300,000); U2OS HRE-luciferase reporter, luminescence; normalized: DMSO 0%, desferrioxamine 100%; activation, % at 7.5 µM (by protocol);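 active means mean activation of at least 10% of the iron chelator positive control signal, with at least half of replicates also reaching 10%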
Statin myotox sup = suppression of simvastatin myotoxicity; C2C12 myotubes + simvastatin, ATP luminescence, 48 h; scaled: DMSO 0, geranylgeraniol control 100; rescue of ATP level, % at 7.49 µM; actives 0.78% (n = 330,000);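 active means mean ATP rescue above about 67%, or every replicate alone reaching that limit, limit read from the data, passing the limit was not always enough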;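 further: myotubes were challenged with 10 µM simvastatin during compound exposure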
PGC1a acetyl inh = PGC1a acetylation modulation, inhibitor mode; U2OS PGC1a acetylation, AlphaScreen anti-acetyl-lysine; with virally co-expressed GCN5 acetyltransferase; inhibition, % at 15.6 µM; actives 0.17% (n = 350,000);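 active means every replicate shows inhibition of at least 40%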;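 further: 0% = neutral control wells and 100% = positive control wells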
The depositor's hits bear a star. An excerpt weighted towards active compounds, which were near 1.3% of everything screened.

Cc1nn(CC(=O)OCC(=O)NCCc2ccc(F)cc2)c(C)c1[N+](=O)[O-] was read as Statin myotox sup 4 and PGC1a acetyl inh -1.
CC(OC(=O)c1cccc(O)c1)C(=O)N(C)Cc1ccccc1 (configuration not stated) was read as Rce1 inh inactive, AI-2 QS modul 14, HIF activator 0, Statin myotox sup 29 and PGC1a acetyl inh 3.
`COc1ccc(S(=O)(=O)N2CCN(c3ccccc3OC)CC2)cc1` gave Rce1 inh inactive, AI-2 QS modul 16, HIF activator 0, Statin myotox sup -5 and PGC1a acetyl inh -2.
`CCOc1cc(N2CCOCC2)c(OCC)cc1NC(C)C(=O)N1CCC(C)CC1` (configuration not stated) gave Rce1 inh inactive, AI-2 QS modul 7 and HIF activator 29*.
Cc1ccc2c(c1)NC(C(C)(C)C)CO2 (configuration not stated) was read as Rce1 inh inactive, AI-2 QS modul 17, HIF activator 0, Statin myotox sup 115* and PGC1a acetyl inh 2.
For O=C(NCC12CC3CC(CC(C3)C1)C2)c1nn2c(c1Cl)NC(c1ccco1)CC2C(F)(F)F (configuration not stated) the results were Rce1 inh inactive, AI-2 QS modul 14, HIF activator 0, Statin myotox sup 137* and PGC1a acetyl inh 1.
For O=C(C[n+]1cc2ccccc2c2ccccc21)c1ccccc1 the results were Rce1 inh active, AI-2 QS modul 17, HIF activator 0 and PGC1a acetyl inh 11.
Screening Cc1ccc(NC(=O)COc2ccc(S(=O)(=O)N3CCOCC3)cc2)cc1 returned Rce1 inh inactive, AI-2 QS modul 30, HIF activator 0, Statin myotox sup 152* and PGC1a acetyl inh -15.
Screening C[C@@H]1CCCCO[C@H](CN(C)S(C)(=O)=O)[C@@H](C)CN([C@@H](C)CO)C(=O)c2cc(NS(=O)(=O)c3ccc(F)cc3)ccc2O1 returned Statin myotox sup 102* and PGC1a acetyl inh 9.
CO[C@@H]1CN(C)C(=O)c2ccc(NC(=O)Nc3cc(F)ccc3F)cc2OC[C@@H](C)N(C(=O)c2cnccn2)C[C@@H]1C was read as PGC1a acetyl inh -5.
Screening CN(C)S(=O)(=O)c1ccc(S(=O)(=O)N(Cc2ccco2)Cc2ccccc2Cl)cc1 returned Rce1 inh inactive, AI-2 QS modul 42, HIF activator 1, Statin myotox sup -62 and PGC1a acetyl inh 9.
Screening CCOC(=O)c1ccc(S(=O)(=O)NNC(=O)COc2ccccc2C)cc1 returned Rce1 inh inactive, AI-2 QS modul 14 and HIF activator 999*.
S=C(Nc1ccc(Cl)cc1)Nc1ccc2cn[nH]c2c1 was read as Rce1 inh inactive, AI-2 QS modul 12, HIF activator 10* and PGC1a acetyl inh 14.
`CS(=O)(=O)Nc1ccc2c(c1)[C@@H]1C[C@@H](CC(=O)N3CCCCC3)O[C@H](CO)[C@@H]1O2` gave Statin myotox sup 1 and PGC1a acetyl inh 0.
For Fc1cccc(/C=N/Nc2nccnc2Cl)c1 the results were Rce1 inh inactive, AI-2 QS modul -5, HIF activator 78*, Statin myotox sup -125 and PGC1a acetyl inh 1.
`COCC(=O)Nc1ccc2c(c1)OC[C@H](C)N(Cc1cccc(F)c1)C[C@H](C)[C@@H](OC)CN(C)C2=O` gave PGC1a acetyl inh 1.
`Cc1noc(C)c1NC(=O)Nc1cccc2c1O[C@H](CN(C)Cc1ccc(C(=O)O)cc1)[C@H](C)CN([C@@H](C)CO)C2=O` gave Statin myotox sup 53 and PGC1a acetyl inh 5.
Screening COc1ccc(OC)c(NC(=O)COC(=O)C2CCN(C(=O)c3ccc(Cl)cc3)CC2)c1 returned Rce1 inh inactive, AI-2 QS modul 28 and HIF activator 1.
Screening CN(C)N1C(=O)CC(C)(c2ccc([N+](=O)[O-])cc2)C1=O (configuration not stated) returned Rce1 inh inactive, AI-2 QS modul 18, HIF activator -1, Statin myotox sup 114* and PGC1a acetyl inh -18.
`CO[C@@H]1CN(C)C(=O)c2ccc(NS(=O)(=O)c3cn(C)cn3)cc2OC[C@@H](C)NC[C@@H]1C` gave PGC1a acetyl inh 4.
CCOC(=O)c1cc(NC(=O)NCc2ccco2)c(C)nc1C was read as Rce1 inh inactive, AI-2 QS modul 18, HIF activator 0, Statin myotox sup 83* and PGC1a acetyl inh -1.
`Nc1nonc1C(=O)N/N=C/c1cc(Br)ccc1O` gave AI-2 QS modul -89* and HIF activator 22*.
